Results taken from PubChem BioAssay (EPA / NIEHS).
Where “and” joins values, the source holds several entries; their conditions need not be identical. Identical values can stand only once. A structure can be active in one record and inactive in another. Calls of active or inactive are those of the source. The calls were made as follows: active = hit-call score of the fitted dose curve at least 0.9, where 1 is the maximum; inactive = score below 0.9.

read-out: TIMP metallopeptidase inhibitor 2 (TIMP2), TIMP2 (gene 7077); test: BSK_KF3CT_TIMP2: BioMAP Diversity Plus: KF3CT Assay for TIMP metallopeptidase inhibitor 2 (TIMP2) Biomarker Activity (AID 2283071); settings: primary human keratinocytes with fibroblasts; actives raise or lower the signal
Procedure: BSK_KF3CT is a cell-based, multiplexed-readout assay that uses keratinocytes and foreskin fibroblasts, a human skin primary cell co-culture, with measurements taken at 24 hours after chemical dosing in a 96-well plate.BSK_KF3CT_TIMP2 is an assay component measured in the BSK_KF3CT assay. It measures TIMP-2 antibody related to regulation of gene expression using ELISA technology.Data from the assay component BSK_KF3CT_TIMP2 was analyzed into 1 assay endpoint. This assay endpoint, BSK_KF3CT_TIMP2, was analyzed with bidirectional fitting relative to DMSO as the negative control and baseline of activity. Using a type of binding reporter, gain or loss-of-signal activity can be used to understand changes in the signaling as they relate to the gene TIMP2. Furthermore, this assay endpoint can be referred to as a primary readout, because this assay has produced multiple assay endpoints where this one serves a signaling function. To generalize the intended target to other relatable targets, this assay endpoint is annotated to the protease inhibitor intended target family, where the subfamily is metalloproteinase inhibitor.
The levels of cell surface (or secreted, indicated by the prefix "s") biomarker endpoints were measured by ELISA. Overt cytotoxicity to cells in confluent adherent cultures (all systems other than the BT system) was assessed by measuring total protein levels using sulforhodamine B (SRB) staining in parallel cultures at the time of biomarker measurements, indicated as SRB endpoints. For proliferation assays for adherent cell types, individual cell types are cultured at sub-confluence and relative cell numbers quantified by SRB staining at time points optimized for each system (48 h: 3C and CASM3C systems; 72 h: BT and HDF3CGF systems; 96 h: SAg system). SRB was performed by staining cells with 0.1% SRB after fixation with 10% TCA and reading wells at 560 nm.Viability and proliferation of PBMC (T cells) was quantified by Alamar Blue reduction for the SAg and BT systems. For PBMC viability (referred to as PBMC Cytotoxicity within the assay endpoint names), cells were plated (75,000/well in a 96-well plate) and then chemical samples added for 1 h before addition of activators, SEB and TSST-1 (20 ng/mL final concentration each). Cells were incubated for 90 h. Then, Alamar Blue (20 uL/well) (Invitrogen, Cat DAL1100) was added for 6 h, and the plates were read with a fluorescence microplate reader at 546/580 nm (excitation/emission). For PBMC proliferation, cells were plated and activated as above but incubated for only 16 h prior to addition of Alamar Blue. Plates were read after 6 h.

SMILES	outcome	AC50
CC(C)COC(=O)c1ccccc1C(=O)OCC(C)C	inactive	
CN(C)C(=O)Nc1ccc(Cl)cc1	inactive	
c1ccc(N=Nc2ccccc2)cc1	inactive	
CC(C)(C)OOC(C)(C)CCC(C)(C)OOC(C)(C)C	inactive	
Clc1ccc(C(c2ccc(Cl)cc2)C(Cl)Cl)cc1		11.2 µM (active)
OCCOCCO	inactive	
ClC1=C(Cl)[C@]2(Cl)[C@H]3[C@H]([C@@H]4C=C[C@H]3C4)[C@@]1(Cl)C2(Cl)Cl		20 µM (active)
CCC12COCN1COC2	inactive	
O=Cc1ccco1	inactive	
N#CC(Br)(Br)C(N)=O	inactive	
C=CCc1ccc2c(c1)OCO2	inactive	
CCC(C)c1ccc(O)cc1 (stereo not given)	inactive	
CC(C)(C)OOC(=O)c1ccccc1	inactive	
Cc1ccc([N+](=O)[O-])cc1	inactive	
Nc1ccc(Oc2ccc(N)cc2)cc1	inactive	
CCC[CH2][Sn]([Cl])([CH2]CCC)[CH2]CCC		0.246 µM (active)
CCNS(=O)(=O)C(F)(F)C(F)(F)C(F)(F)C(F)(F)C(F)(F)C(F)(F)C(F)(F)C(F)(F)F	inactive	48.2 µM (active) and 54.7 µM (active)
Cc1cccc(N)c1N	inactive	
CCN(CC)N=O	inactive	
Cn1cc(-c2ccccc2)c(=O)c(-c2cccc(C(F)(F)F)c2)c1	inactive	

SMILES	outcome	AC50
CNC(=O)Oc1cccc2c1OC(C)(C)C2	inactive	
C1=Cc2cccc3cccc1c23	inactive	
Oc1ccccc1Cl	inactive	
Brc1ccc(Oc2ccccc2)cc1	inactive	
ClC1=C(Cl)C2(Cl)C3C(Cl)C=CC3C1(Cl)C2(Cl)Cl (stereo not given)		24.6 µM (active)
OCCCl	inactive	
c1ccc2c(c1)-c1cccc3cccc-2c13	inactive	
COC(=O)Nc1nc2ccccc2[nH]1	inactive	
CCCCOC(=O)c1ccccc1C(=O)OCc1ccccc1	inactive	
Oc1ccc2ccc3cccc4ccc1c2c34		31.3 µM (active)
[As]#[In]	inactive	
c1ccc(NNc2ccccc2)cc1	inactive	
Cc1ccc(N)c(N)c1	inactive	
CCOC(=O)[C@]1(c2ccccc2)Oc2ccccc2[C@@H]1N	inactive	
CN(C)[C@@H]1C(=O)C(C(N)=O)=C(O)[C@@]2(O)C(=O)C3=C(O)c4c(O)cccc4[C@@](C)(O)[C@H]3C[C@@H]12	inactive	
CCOc1cccc(C2(N3CCN(c4ccccc4)CC3)CCC(C)CC2)c1 (stereo not given)	inactive	
CC(C)(OOC(C)(C)c1ccccc1)c1ccccc1	inactive	
ClCCOCCCl	inactive	
[O-][Cl+]O	inactive	
